TGFb inhibitor: inhibitors of TGF-b signaling. hit rate 1.2% among 410,000. Potency, µM (series often up to 46.1 µM), without a hit: at the highest dose activity, negative = inhibition, usual class: inhibitors. AID 588855. HepG2 CAGA-GFP TGF-b/SMAD3 reporter, GFP fluorescence, 18 h; TGF-beta stimulated, 500 pg/mL final; further: on the % scale 0 is the no-effect control and ±100 the full control effect; nearly all actives have a fitted effect of over 65% in size
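Read-out: total well GFP (ex488/em500-530) summed from mean per-cell fluorescence. Cells: HEPG2 CAGA-GFP, 1% FBS DMEM, 18 h at 37 degrees C with 500 pg/mL final TGF-beta. Unstimulated wells served as the full-inhibition control; stimulated DMSO wells = 0%.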
Nrf2 activator: Nrf2 pathway activation; AREc32 ARE-luciferase reporter (MCF7-derived line), luminescence, 24 h; Potency, µM (top dose mostly 46.1 µM), inactives show top-dose activation, hits mostly activators; hit rate 0.31% among 410,000; AID 624171; further: % of control where 0% means no effect; nearly all actives have a fitted effect of over 65% in size
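Steps: seed AREc32_Fluc cells (1000/well, 5% FBS OPTI-MEM); incubate overnight at 37 deg C; add 23 nL compound; incubate 24 hr; add Steady-Glo; hold 30 min RT; read luminescence.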
A549 viability: kills or reduces viability of A549 cells in Nrf2 counter-screen. A549 ARE-Fluc cells, CellTiter-Fluor viability, 18-24 h. Potency, µM (titrated, usually from 46 µM), inactives show at the top dose activity change, negative = cytotoxicity, hits mostly inhibitors. hit rate 0.16% among 390,000. AID 504648; further: on the % scale 0 is the no-effect control and ±100 the full control effect
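Cytotoxicity counterscreen: CellTiter-Fluor fluorescence was measured in A549 ARE_Fluc cells after 18-24 h of compound exposure in a concentration series. The subsequent BugLite luminescent read reports ARE-luciferase activity.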
HepG2 tox-1: kills HepG2 cells in TGF-b inhibitor counter-screen; AID 588856; hit rate 0.76% among 410,000; HepG2 CAGA-GFP viability, ATP luminescence, 18 h; Potency, µM (series often up to 46.1 µM), for the others: top-dose activity change, negative = cytotoxicity, actives largely listed as cytotoxic
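HepG2 CAGA-GFP cells (1000/well, DMEM with 1% FBS) received compound, then TGF-beta at 500 pg/mL final, and were incubated 18 hours at 37 degrees C. Viability was read by CellTiter-Glo luminescence. Media-only wells were set as complete cell-killing and DMSO as no toxicity.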
Nrf2 block: blocks Nrf2 signaling | A549 ARE-Fluc reporter, luciferase luminescence, 18-24 h | AID 504444 | Potency, µM (highest dose often 46 µM), for the others: at the highest dose activity change, negative = inhibition, usual class: inhibitors | hit rate 2.1% among 360,000; further: on the % scale 0 is the no-effect control and ±100 the full control effect; nearly all actives have a fitted effect of over 60% in size
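Reporter: ARE-Fluc in A549. Exposure: 18-24 h, 37 °C, 5% CO2, 5% FBS OPTI-MEM. Readouts: fluorescent cytotoxicity (CellTiter-Fluor), then luminescent Nrf2 signal after BugLite.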
TGFb confirm: TGF-b pathway inhibition, cherry-pick retest | shares compounds with TGFb inhibitor | HepG2 CAGA-GFP TGF-b reporter, GFP fluorescence, 18 h; cells stimulated with TGF-beta, 500 pg/mL | Potency, µM (series often up to 46.1 µM), for inactives: top-dose activity, negative = inhibition, hits mostly inhibitors | hit rate 63% among 1,600 | AID 720534; further: on the % scale 0 is the no-effect control and ±100 the full control effect; nearly all actives have a fitted effect of over 65% in size
HepG2 tox-2: HepG2 cytotoxicity, TGF-b inhibitor counterscreen | HepG2 CAGA-GFP viability, ATP luminescence, 18 h; cells stimulated with TGF-beta, 500 pg/mL | shares compounds with TGFb inhibitor | hit rate 27% among 1,600 | AID 720535 | Potency, µM (series often up to 46.1 µM), without a hit: at the highest dose activity, negative = cytotoxicity, most hits filed as inhibitors; further: on the % scale 0 is the no-effect control and ±100 the full control effect; nearly all actives have a fitted effect of over 70% in size
CCL64 TGFb inh: blocks TGF-b signaling in CCL64 reporter cells; shares compounds with TGFb inhibitor; CCL64 CAGA-GFP reporter, TGF-b stimulated, GFP fluorescence, 18 h; Potency, µM (highest dose often 46.1 µM), for inactives: at the top dose activity, negative = inhibition, most hits filed as inhibitors; hit rate 41% among 1,600; AID 720536; further: nearly all actives have a fitted effect of over 65% in size
TGFb COP inh: blocks TGF-b signaling in HepG2 COP reporter. shares compounds with TGFb inhibitor. HepG2 COP-GFP TGF-b reporter, GFP fluorescence, 18 h; cells stimulated by added recombinant TGF-beta. Potency, µM (top dose mostly 46.1 µM), without a hit: top-dose activity, negative = inhibition, most hits filed as inhibitors. hit rate 3% among 1,600; further: nearly all actives have a fitted effect of over 70% in size
* hit, by the source's call; ? = inconclusive; . = not tested or not shown. The list is not random: actives were taken first. Their share in the collection is about 3.6%. The call rests on the fitted dose curve; in most records, active means well fitted curve in the direction sought with a large enough effect; inconclusive means small, poorly fitted or top-dose-only effect, or another doubt; inactive means no such curve, though single readings can be large; an effect the other way counts as inactive or inconclusive. Potency means the concentration at half of the fitted maximal effect.

SMILES | TGFb inhibitor | Nrf2 activator | A549 viability | HepG2 tox-1 | Nrf2 block | TGFb confirm | HepG2 tox-2 | CCL64 TGFb inh | TGFb COP inh
O=C1NC(c2cccc3ccccc23)Nc2ccccc21 (centres undefined) | 3.5µM* | 4% | ? | -29% | ? | 2.6µM* | ? | 6.5µM* | 8%
CCOC(=O)c1cc([N+](=O)[O-])sc1NC(=O)c1ccc(S(=O)(=O)N2CC3(C)CC2CC(C)(C)C3)cc1 (centres undefined) | ? | 0% | -25% | 6% | ? | ? | ? | ? | -8%
CC(C)C[C@@H](CN1CCCC1CN1C(=S)NC[C@@H]1Cc1ccc(O)cc1)N1C[C@H](Cc2ccccc2)N(CCc2ccccc2)C1=S (some centres undefined) | ? | 0% | 0% | -60% | ? | ? | -20% | ? | 27%
Cc1cc(/C=N/NC(N)=S)c(C)n1-c1ccc(Cl)cc1 | ? | 9% | -9% | -61% | -26% | . | . | . | .
Cc1ccc(S(=O)(=O)Nc2ccc3c(c2)CC(=O)N([C@H](C)CO)C[C@@H](C)[C@H](CN(C)S(=O)(=O)c2ccccc2)O3)cc1 | 3% | 0% | 4% | 1% | -15% | . | . | . | .
O=C(CCS(=O)(=O)c1ccccc1)N(CCCN1CCOCC1)c1nc2ccccc2s1 | ? | ? | -17% | -4% | 8% | . | . | . | .
CCOC(=O)c1sc(NC(=O)c2cc(-c3ccc(C)cc3)nc3ccccc23)c(C#N)c1C | ? | 0% | 1% | -12% | 22% | . | . | . | .
COc1ccc(CC2C(=O)NC(C)C(=O)N(C)C3Cc4ccc(cc4)Oc4cc(ccc4O)CC(C(=O)NC(C)C(=O)NC(C)C(=O)N2C)N(C)C3=O)cc1 (centres undefined) | -107% | -2% | 2.3µM* | 11% | 1.6µM* | 0.018µM* | 0.21µM* | 0.021µM* | -8%
O=C(Nc1ccccc1N(C(=O)c1ccco1)S(=O)(=O)c1cccs1)c1ccco1 | -28% | 0% | -13% | -35% | -16% | . | . | . | .
Cc1ccc(NC(=O)c2cc(S(=O)(=O)NCCC3=CCCCC3)ccc2F)cc1 | 11µM* | 4% | ? | -9% | 15µM* | 18µM* | ? | 26µM* | 36%
Cc1ccsc1C(=O)OCC(=O)N1CCN(C(=O)c2ccco2)CC1 | 0% | 1% | 5% | -6% | 12% | . | . | . | .
CCC1(OC(=O)CN(C)C)C(=O)OCc2c1cc1n(c2=O)Cc2cc3c(N)cccc3nc2-1 (centres undefined) | 3.2µM* | -1% | ? | 3% | 0.65µM* | 5.8µM* | 1.8µM* | ? | 16%
Cc1cccc(NC(=O)CCc2nc3sc4c(c3c(=O)[nH]2)CCCC4)c1 | ? | 0% | 0% | -45% | 8% | . | . | . | .
Cc1ccc(CNc2ncnc3ccc(-c4c(C)noc4C)cc23)o1 | . | . | 4% | . | ? | . | . | . | .
COc1ccc(NS(=O)(=O)c2ccc(-c3cnc(C4CC4)o3)cc2)cc1OC | -31% | 0% | -16% | -22% | ? | . | . | . | .

Screening results as filed in PubChem BioAssay.
